Assay results: ChEMBL document CHEMBL5724796, “Tm Shift (DSF) assay results for EUbOPEN Chemogenomics Library” (2024)
Residues, ends and D or L forms follow the SMILES beside them. *: point of attachment. CH2Cl = ClC*

Key:
Conditions in all cases: Compound concentration 20.0 uM
[1] = target: Tyrosine-protein kinase ABL1 (Homo sapiens) (UniProt P00519)
[2] = target: Bromodomain-containing protein 4 (Homo sapiens) (UniProt O60885)
[3] = target: Cyclin-dependent kinase 2 (Homo sapiens) (UniProt P24941)
[4] = target: Casein kinase I isoform delta (Homo sapiens) (UniProt P48730)
Casein kinase I isoform delta (Homo sapiens), sequence (P48730 whole entry, looked up, canonical isoform): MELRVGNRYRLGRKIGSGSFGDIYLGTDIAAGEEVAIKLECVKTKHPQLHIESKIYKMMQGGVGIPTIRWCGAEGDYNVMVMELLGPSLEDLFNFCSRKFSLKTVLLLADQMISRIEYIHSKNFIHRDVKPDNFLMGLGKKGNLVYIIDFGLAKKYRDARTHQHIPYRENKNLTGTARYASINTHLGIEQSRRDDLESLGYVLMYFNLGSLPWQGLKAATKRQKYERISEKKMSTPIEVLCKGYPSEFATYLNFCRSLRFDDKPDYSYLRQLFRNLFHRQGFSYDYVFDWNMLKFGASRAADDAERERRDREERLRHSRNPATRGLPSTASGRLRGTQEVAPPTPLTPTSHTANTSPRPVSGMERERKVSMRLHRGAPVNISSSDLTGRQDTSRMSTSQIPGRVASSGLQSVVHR

[5] = target: Glycogen synthase kinase-3 beta (Homo sapiens) (UniProt P49841)
Glycogen synthase kinase-3 beta (Homo sapiens), sequence (P49841 whole entry, looked up): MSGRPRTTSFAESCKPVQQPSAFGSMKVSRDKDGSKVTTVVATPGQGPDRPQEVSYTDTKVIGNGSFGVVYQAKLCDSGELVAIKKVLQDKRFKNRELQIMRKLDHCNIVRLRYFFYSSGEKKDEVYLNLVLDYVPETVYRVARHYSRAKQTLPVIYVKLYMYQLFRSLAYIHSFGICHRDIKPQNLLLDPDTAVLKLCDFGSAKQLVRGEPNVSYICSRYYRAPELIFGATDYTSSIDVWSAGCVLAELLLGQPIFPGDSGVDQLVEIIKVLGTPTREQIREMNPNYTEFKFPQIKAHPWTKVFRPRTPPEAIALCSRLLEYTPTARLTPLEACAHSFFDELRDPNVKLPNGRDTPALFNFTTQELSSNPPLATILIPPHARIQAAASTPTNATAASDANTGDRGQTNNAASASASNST

[6] = target: Mitogen-activated protein kinase 1 (Homo sapiens) (UniProt P28482)
Mitogen-activated protein kinase 1 (Homo sapiens), sequence (P28482 whole entry): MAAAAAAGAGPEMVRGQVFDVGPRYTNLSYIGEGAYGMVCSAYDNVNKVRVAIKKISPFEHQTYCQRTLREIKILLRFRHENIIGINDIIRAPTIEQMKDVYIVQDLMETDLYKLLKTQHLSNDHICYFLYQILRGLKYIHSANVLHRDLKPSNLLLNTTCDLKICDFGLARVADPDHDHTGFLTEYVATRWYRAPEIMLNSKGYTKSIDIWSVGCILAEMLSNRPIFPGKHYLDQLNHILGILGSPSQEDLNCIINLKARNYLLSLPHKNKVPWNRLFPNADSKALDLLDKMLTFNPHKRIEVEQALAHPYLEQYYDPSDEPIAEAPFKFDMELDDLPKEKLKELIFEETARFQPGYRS

[7] = target: T1, Aurora kinase A (Homo sapiens) (UniProt O14965)
T1 sequence (whole entry): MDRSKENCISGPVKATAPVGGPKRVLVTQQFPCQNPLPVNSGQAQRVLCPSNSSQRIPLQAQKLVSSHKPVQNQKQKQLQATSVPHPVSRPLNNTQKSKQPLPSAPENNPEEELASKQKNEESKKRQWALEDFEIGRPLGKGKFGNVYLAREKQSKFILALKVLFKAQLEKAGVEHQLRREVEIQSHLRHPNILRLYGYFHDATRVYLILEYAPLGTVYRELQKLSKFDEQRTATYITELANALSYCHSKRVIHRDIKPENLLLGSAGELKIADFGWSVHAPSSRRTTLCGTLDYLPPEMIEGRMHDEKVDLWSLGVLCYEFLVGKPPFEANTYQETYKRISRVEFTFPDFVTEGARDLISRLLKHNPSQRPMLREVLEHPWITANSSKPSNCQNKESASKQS

[8] = target: T2, Transcription intermediary factor 1-alpha (Homo sapiens) (UniProt O15164)
T2 sequence (whole entry): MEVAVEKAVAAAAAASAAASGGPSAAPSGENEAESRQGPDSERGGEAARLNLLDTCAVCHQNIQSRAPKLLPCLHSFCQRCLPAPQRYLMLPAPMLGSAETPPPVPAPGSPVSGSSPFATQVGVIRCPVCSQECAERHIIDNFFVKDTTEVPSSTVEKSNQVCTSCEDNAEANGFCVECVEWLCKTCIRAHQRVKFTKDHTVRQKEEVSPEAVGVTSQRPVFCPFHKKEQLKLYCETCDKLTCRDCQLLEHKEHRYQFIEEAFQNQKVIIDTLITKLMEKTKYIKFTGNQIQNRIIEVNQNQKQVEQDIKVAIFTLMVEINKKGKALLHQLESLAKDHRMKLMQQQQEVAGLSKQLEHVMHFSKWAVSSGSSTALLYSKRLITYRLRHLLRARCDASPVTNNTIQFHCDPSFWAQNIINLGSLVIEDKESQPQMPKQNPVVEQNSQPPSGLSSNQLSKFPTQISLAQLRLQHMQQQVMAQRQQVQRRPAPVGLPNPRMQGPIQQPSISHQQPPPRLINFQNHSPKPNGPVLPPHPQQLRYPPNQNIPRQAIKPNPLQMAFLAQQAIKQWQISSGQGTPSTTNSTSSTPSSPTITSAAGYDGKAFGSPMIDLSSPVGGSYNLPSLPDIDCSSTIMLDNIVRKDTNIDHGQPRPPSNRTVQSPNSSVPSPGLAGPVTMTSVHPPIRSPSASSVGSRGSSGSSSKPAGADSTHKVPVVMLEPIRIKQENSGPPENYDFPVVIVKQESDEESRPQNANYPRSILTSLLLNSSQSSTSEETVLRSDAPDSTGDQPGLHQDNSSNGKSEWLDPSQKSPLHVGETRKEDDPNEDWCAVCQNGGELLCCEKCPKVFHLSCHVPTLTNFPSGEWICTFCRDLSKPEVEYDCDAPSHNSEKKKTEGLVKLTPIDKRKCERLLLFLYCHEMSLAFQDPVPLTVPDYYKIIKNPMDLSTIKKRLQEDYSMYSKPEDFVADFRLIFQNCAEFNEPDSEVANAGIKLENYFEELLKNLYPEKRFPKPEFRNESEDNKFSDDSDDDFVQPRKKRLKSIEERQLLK

Tyrosine-protein kinase ABL1 (Homo sapiens), sequence (P00519 whole entry): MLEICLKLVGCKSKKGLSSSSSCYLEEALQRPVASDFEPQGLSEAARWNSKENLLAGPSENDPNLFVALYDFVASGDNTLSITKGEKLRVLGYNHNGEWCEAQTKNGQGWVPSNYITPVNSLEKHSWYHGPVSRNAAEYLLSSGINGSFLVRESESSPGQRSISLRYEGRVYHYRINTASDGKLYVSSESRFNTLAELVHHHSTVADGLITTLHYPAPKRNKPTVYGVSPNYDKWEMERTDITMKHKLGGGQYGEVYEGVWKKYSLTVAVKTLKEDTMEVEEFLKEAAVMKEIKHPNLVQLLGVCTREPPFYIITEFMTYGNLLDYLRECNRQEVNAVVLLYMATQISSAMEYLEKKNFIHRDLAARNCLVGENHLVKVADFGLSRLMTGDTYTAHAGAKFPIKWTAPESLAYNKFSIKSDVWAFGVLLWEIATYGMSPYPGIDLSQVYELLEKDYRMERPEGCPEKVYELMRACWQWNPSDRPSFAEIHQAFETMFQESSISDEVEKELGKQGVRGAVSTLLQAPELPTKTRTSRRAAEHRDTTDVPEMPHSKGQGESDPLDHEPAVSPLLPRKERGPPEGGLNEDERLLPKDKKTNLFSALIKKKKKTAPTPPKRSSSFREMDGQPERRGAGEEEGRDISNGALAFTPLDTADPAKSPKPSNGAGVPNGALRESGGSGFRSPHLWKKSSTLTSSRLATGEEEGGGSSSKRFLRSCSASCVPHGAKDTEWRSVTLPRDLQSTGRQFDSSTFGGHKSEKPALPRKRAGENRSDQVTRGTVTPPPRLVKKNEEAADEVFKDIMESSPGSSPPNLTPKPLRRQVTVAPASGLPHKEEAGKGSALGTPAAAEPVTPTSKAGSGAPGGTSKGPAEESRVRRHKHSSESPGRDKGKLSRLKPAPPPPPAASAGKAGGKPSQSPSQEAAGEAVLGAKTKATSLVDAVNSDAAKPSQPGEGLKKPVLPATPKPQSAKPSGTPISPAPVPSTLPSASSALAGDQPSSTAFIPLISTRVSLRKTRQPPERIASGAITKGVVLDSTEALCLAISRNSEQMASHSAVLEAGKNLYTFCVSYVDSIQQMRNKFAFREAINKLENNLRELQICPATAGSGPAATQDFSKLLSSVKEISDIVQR

| Structure (SMILES) | ΔTm [1] | ΔTm [2] | ΔTm [3] | ΔTm [4] | ΔTm [5] | ΔTm [6] | ΔTm [7] | ΔTm [8] |
| --- | --- | --- | --- | --- | --- | --- | --- | --- |
| N[C@@H](CCCCB(O)O)C(=O)O | 0.06 °C | 1.28 °C | 0.26 °C | -0.26 °C | -0.55 °C | 0.18 °C | -0.4 °C | -0.41 °C |
| O=C(O)[C@@H]1CCCN(C(=O)n2cnc(-c3ccc(-c4cnc(N5CCOCC5)nc4)cc3)n2)[C@H]1c1ccccc1 | 0.15 °C | -1.06 °C | -1.79 °C | 1.27 °C | -3.37 °C | 0.69 °C | -5.07 °C | 0 °C |
| COc1ccc(-n2c(SCCCN3C(=O)c4cccc5cccc(c45)C3=O)nnc2-c2ccncc2)cc1 | 0.68 °C | -3.3 °C | -0.02 °C | 0.26 °C | -0.45 °C | 0.07 °C | -1.38 °C | 0.1 °C |
| CC(=O)N[C@@H](CC(C)C)C(=O)N[C@@H](CCC(=O)O)C(=O)N[C@@H](Cc1cnc[nH]1)C(=O)N[C@@H](CC(=O)O)C(=O)CCl (Ac-LEHD-CH2Cl) | 0.46 °C | -2.67 °C | -0.58 °C | 0.2 °C | 0.91 °C | 0.29 °C | -1.15 °C | -1.2 °C |
| CC(C)N(CCCNC(=O)Nc1ccc(C(C)(C)C)cc1)C[C@H]1O[C@@H](n2ccc3c(N)ncnc32)[C@H](O)[C@@H]1O | 0.45 °C | -1.62 °C | 0.52 °C | 0.47 °C | -0.31 °C | 0.01 °C | 0.01 °C | -1.18 °C |
| NC(=O)c1cc(F)cc2c1C(=O)N(C1CCN(C3CCC(F)(F)CC3)CC1)C2 | 0 °C | -1.47 °C | 0.02 °C | 0.25 °C | -0.85 °C | 0.19 °C | -1.86 °C | 1.35 °C |
| CCCCCCNC(=O)n1cc(Cl)c(=O)n(C(=O)OCC(C)C)c1=O | 0.44 °C | -0.35 °C | 0.16 °C | -0.34 °C | -0.76 °C | -0.05 °C | -0.58 °C | 0.93 °C |
| NCCOCCOCCNC(=O)Cc1ccc(Nc2nc(NCc3ccc(F)cc3)nc(NCC3CCCCC3)n2)cc1 | 0.61 °C | -3.77 °C | 0.63 °C | 0.54 °C | 0 °C | 0.37 °C | -2.14 °C | -0.27 °C |
| CC1(NC(=O)COc2cccc(-c3nc4c(c(Nc5ccc(-c6cn[nH]c6)cc5)n3)CN(C3CCC3)CC4)c2)CC1 | 0.81 °C | -2.72 °C | 0.02 °C | -0.75 °C | -0.18 °C | 0.14 °C | 0.11 °C | -0.35 °C |
| O=C1Nc2ccccc2C2(CCN(CC(Cc3ccccc3)Nc3nc4ccc(F)cc4s3)CC2)N1 (centres undefined) | 0.77 °C | -4.21 °C | -0.52 °C | -0.49 °C | -1.4 °C | -0.14 °C | -2.22 °C | 0.18 °C |
| Cc1cc(C)c(CNC(=O)c2cc(-c3ccc(N4CCN(C)CC4)nc3)cc3c2c(C)cn3C(C)C)c(=O)[nH]1 | 0.38 °C | -2.02 °C | 0.39 °C | 0.02 °C | 0 °C | 0.02 °C | -1.34 °C | -0.72 °C |
| NS(=O)(=O)OC[C@H]1C[C@@H](Nc2ncncc2C(=O)c2ccn(Cc3cccc(Br)c3)n2)C[C@@H]1O | 0.71 °C | -2.22 °C | 0.03 °C | 0.64 °C | 1.22 °C | 0.37 °C | -1.76 °C | -1.07 °C |
| COC(=O)[C@@H]1CC2=CC(=O)CC[C@]2(C)[C@@]23O[C@@H]2C[C@@]2(C)[C@@H](CC[C@@]24CCC(=O)O4)[C@H]13 | 0.55 °C | -1.74 °C | -0.21 °C | 0.47 °C | -0.8 °C | 0.21 °C | -0.81 °C | -0.62 °C |
| Nc1cc(F)ccc1NC(=O)c1ccc(CNC(=O)/C=C/c2cccnc2)cc1 | 0.72 °C | -1.97 °C | -0.55 °C | 0.17 °C | -1.09 °C | -3.81 °C | -0.25 °C | -1.2 °C |
| C[C@H](CN[C@@H](C(=O)Nc1ccc(-c2cnn(C)c2)cn1)c1ccccc1)c1ccc(C#N)cc1 | -0.21 °C | -5.89 °C | -3.07 °C | 1.03 °C | -2.94 °C | -4.97 °C | -1.84 °C | -1.37 °C |
| C[C@H](Nc1nc2c(cnn2C2CCCC2)c(=O)[nH]1)c1ccc(Cl)cc1 | -2.54 °C | -1.24 °C | -1 °C | 0.11 °C | -1.9 °C | -7.46 °C | -6.85 °C | 0.56 °C |
| O=S(=O)(CSc1nnc(Br)n1Cc1ccc(Br)c2ccccc12)Nc1cccnc1 | 0.41 °C | -4.11 °C | -0.15 °C | -0.32 °C | -0.3 °C | 0.05 °C | -1.41 °C | -0.15 °C |
| CCCCOc1c(OC)cc(C(=O)NCC2(N(C)C)CCOCC2)cc1OC | 0.07 °C | 0.11 °C | 0.02 °C | -0.36 °C | -1.71 °C | 0.03 °C | -2.39 °C | -0.41 °C |
| CCc1c(C)nc(-c2ccc(Cl)s2)nc1Nc1ccc(CC(=O)O)cc1 | 0.97 °C | -2.77 °C | 0.44 °C | -0.04 °C | 0 °C | 0.51 °C | -0.9 °C | 1.46 °C |
| O=C(NCc1ncccc1F)c1coc(CCNCCc2nc3ccccc3[nH]2)n1 | 0.46 °C | -3.66 °C | -0.13 °C | -0.23 °C | -0.87 °C | -0.05 °C | -2.57 °C | -0.59 °C |
| c1cncc(-c2cnn[nH]2)c1 | 0.48 °C | -1.91 °C | -0.01 °C | -0.01 °C | -0.3 °C | 0.24 °C | -1.49 °C | -0.2 °C |
| CC(=O)N[C@@H](CC(C)C)C(=O)N[C@@H](CCC(=O)O)C(=O)N[C@H](C(=O)N[C@H](C=O)CC(=O)O)C(C)C (Ac-LEVD-aldehyde) | 0.2 °C | -2.55 °C | -0.57 °C | 0.25 °C | -2.05 °C | -0.12 °C | -1.87 °C | -2.52 °C |
| CCS(=O)(=O)N1CC(CC#N)(n2cc(-c3ncnc4[nH]ccc34)cn2)C1 | 2.37 °C | -1.2 °C | 0.85 °C | 1.28 °C | 3.43 °C | 0.18 °C | 5.08 °C | -0.73 °C |
